Drawing on PubChem BioAssay (EPA / NIEHS), this text covers outcome and AC50 for 32 molecules.

Molecules are shown by their SMILES. Results filed as inconclusive are left out. Calls of active or inactive are those of the source. The calls were made as follows: active = hit-call score of the fitted dose curve at least 0.9, where 1 is the maximum; inconclusive = response in the unintended direction; inactive = score below 0.9.

rat Monoamine Oxidase, MAO-B, Central (MAOBC), Maob (gene 25750), sequence (P19643 whole entry, looked up): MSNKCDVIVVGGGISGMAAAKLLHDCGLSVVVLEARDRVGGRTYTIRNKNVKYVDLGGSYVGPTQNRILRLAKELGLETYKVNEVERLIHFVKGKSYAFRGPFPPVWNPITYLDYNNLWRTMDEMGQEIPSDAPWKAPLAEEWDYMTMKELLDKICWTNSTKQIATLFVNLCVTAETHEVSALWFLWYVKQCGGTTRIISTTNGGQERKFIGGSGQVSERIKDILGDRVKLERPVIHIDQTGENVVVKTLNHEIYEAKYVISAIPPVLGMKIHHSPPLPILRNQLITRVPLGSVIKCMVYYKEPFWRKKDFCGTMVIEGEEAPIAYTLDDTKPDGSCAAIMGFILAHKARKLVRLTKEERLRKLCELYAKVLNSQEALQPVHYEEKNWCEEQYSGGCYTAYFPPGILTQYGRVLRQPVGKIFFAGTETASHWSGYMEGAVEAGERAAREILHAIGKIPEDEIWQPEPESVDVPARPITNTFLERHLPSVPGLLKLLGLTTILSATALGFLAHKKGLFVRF

One assay has as its target rat Monoamine Oxidase, MAO-B, Central (MAOBC), Maob (gene 25750) (UniProt P19643). Briefly: NVS_ENZ_rMAOBC: NovaScreen (NVS) Enzymatic Assay for rat Monoamine Oxidase, MAO-B, Central (MAOBC) (AID 2283238). In short, it runs like this: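 Cell-free radiometric assay, rat brain lysate. Read-out: scintillation counts, 1.17 h post-dosing. Screen 25 uM in duplicate; actives (e.g. ≥30% inhibition) then singleton concentration-response, max 50 uM. Activity loss fitted relative to DMSO.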
On to `Cc1cccc(C)c1O`, for which the result was inactive.
The same measure, in the same setting: for `C=CN1CCCC1=O` the value was “inactive”; for `CC(O)CC(C)(C)O` (stereo unspecified), “inactive”; for `c1ccc2ncccc2c1`, “inactive”.
On the same count and under the same terms, next, `CCC(C)(C)C1CCC(O)CC1` (stereo unspecified): “inactive”.
Same read-out and setting: for `CCCCCC(C)OC(=O)COc1ccc(Cl)c2cccnc12` (stereo unspecified) the value was “inactive”.
The term AC50 denotes the concentration at which the activity in the assay is half-maximal. Consider `NC(=O)N(O)[C@@H]1COc2cc(OCc3ccccc3)ccc21`, for which the AC50 is 12.2 µM (active).
On to `CCOC(=O)C(C)Oc1ccc(Oc2nc3ccc(Cl)cc3o2)cc1` (stereo unspecified), for which the call was inactive.
For `Cc1ccc(C)c(C)c1`, the call was inactive.
For `COC(=O)c1ccc(C(=O)OC)cc1`, the AC50 is 25 µM (active).
Regarding `CCOC(=O)[C@H](C)Oc1ccc(Oc2nc3ccc(Cl)cc3o2)cc1`, the AC50 is 1.57 µM (active).
Turning to `CS(=O)(=O)OCCCCOS(C)(=O)=O`, the molecule was called inactive.
With `CCc1ccc(CCOc2ccc(CC3SC(=O)NC3=O)cc2)nc1` (stereo unspecified), the AC50 was 6 µM (active).

The target of the next assay is rat Monoamine Oxidase, MAO-B, Peripheral (MAOBP), Maob (gene 25750) (UniProt P19643). Briefly: NVS_ENZ_rMAOBP: NovaScreen (NVS) Enzymatic Assay for rat Monoamine Oxidase, MAO-B, Peripheral (MAOBP) (AID 2283242).
rat Monoamine Oxidase, MAO-B, Peripheral (MAOBP), Maob (gene 25750), sequence (P19643 whole entry, looked up): as above
As to `COC(=O)c1ccc(CNS(C)(=O)=O)cc1S(=O)(=O)NC(=O)Nc1nc(OC)cc(OC)n1`, the AC50 was 35.5 µM (active).
With `OCC(CO)(CBr)CBr`, the result was inactive.
Take `CCOC(=O)C(C)Oc1ccc(Oc2nc3ccc(Cl)cc3o2)cc1` (stereo unspecified): the AC50 is 29.9 µM (active).
`CC(C)(O)c1ccc(CNC(=O)c2cccnc2Oc2ccc3nonc3c2)cc1`: the outcome was inactive.
As to `CCOC(=O)[C@H](C)Oc1ccc(Oc2nc3ccc(Cl)cc3o2)cc1`, the AC50 is 15.9 µM (active).

Another assay deals with rat Monoamine Oxidase, MAO-A, Central (MAOAC), gene 29253. Briefly: NVS_ENZ_rMAOAC: NovaScreen (NVS) Enzymatic Assay for rat Monoamine Oxidase, MAO-A, Central (MAOAC) (AID 2283243).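 Also: potency refers to inhibition seen as signal drop below DMSO baseline.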 The essentials:
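Enzyme from rat brain, cell-free radiodetection format. Counts taken at 1.5 h; activity fitted against DMSO baseline, loss of signal marking inhibition. Confirmatory concentration series followed the 25 uM duplicate screen.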
As for `c1ccc2cc3ccccc3cc2c1`, the AC50 was 25 µM (active).
The same measure, in the same setting: for `CC=Cc1ccc(OCC)c(O)c1` the value was 20.3 µM (active); for `O=C(c1ccccc1)c1ccc(O)cc1O`, 21 µM (active); for `O=[N+]([O-])c1ccc(O)cc1C(F)(F)F`, 21.1 µM (active).
For `CCCCCCCCCCCCCCCC[N+](C)(C)Cc1ccccc1`, the outcome was inactive.
Regarding `COc1ccc2nc(N)sc2c1`, the AC50 was 9.33 µM (active).
In the case of `Oc1cccc2c(O)cccc12`, the AC50 is 25 µM (active).
On the same count and under the same terms, next, `CCCCCc1ccc(O)cc1`: 17.3 µM (active).
As for `CCNc1nc(N)nc(Cl)n1`, the AC50 is 37.6 µM (active).
On the same count and under the same terms, next, `O=c1c2ccccc2oc2ccccc12`: 7.58 µM (active); `CC=Cc1ccc(OC)c(OC)c1`: 17.2 µM (active).
On the same count and under the same terms, for `Oc1cccc2ccccc12` the value was 15.4 µM (active).
`CCOC(=O)C(C)Oc1ccc(Oc2nc3ccc(Cl)cc3o2)cc1` (stereo unspecified): the molecule was classed as inactive.
The same measure, in the same setting: next, `CCCCCCCCCCCCCCCCO`: “inactive”.
Consider `Cc1c(Cl)c(=O)oc2cc(O)ccc12`, for which the AC50 is 12.2 µM (active).
Still for that read-out and setting: for `Nc1ccc(Cl)c([N+](=O)[O-])c1` the value was 12.8 µM (active); for `CCOC(=O)[C@H](C)Oc1ccc(Oc2nc3ccc(Cl)cc3o2)cc1`, 17.4 µM (active).
As for `CC(=O)Nc1ccc(C(=O)CCl)cc1`, the AC50 is 5.58 µM (active).
